# In PubChem BioAssay (NCI):
# This is part of a sample that, as a whole, favours compounds with a hit. Of some 83,000 tested, about 20% had one in any assay.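 Treatment: one concentration, 48 hours, 96-well format. Scoring: percent growth, with anything below 10 considered active.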 A number with no mark means an inactive call. Calls of active or inactive are those of the source.
# Experiments:
# Test in all cases: NCI-60 one-dose screen, 48 h (100 = growth as untreated, 0 = no growth, -100 = all killed)
# Conditions in all cases: 10 µM unless noted
# [1] = tested on: SK-MEL-2 melanoma
# [2] = tested on: EKVX NSCLC
# [3] = tested on: SN12C renal
# [4] = tested on: UO-31 renal
# [5] = tested on: ACHN renal
# [6] = tested on: CAKI-1 renal
# [7] = tested on: A498 renal
# [8] = tested on: CCRF-CEM leukemia
# [9] = tested on: MOLT-4 leukemia
# [10] = tested on: SR leukemia
# [11] = tested on: RPMI-8226 leukemia
# [12] = tested on: OVCAR-8 ovarian
# [13] = tested on: OVCAR-5 ovarian
# [14] = tested on: OVCAR-4 ovarian
# [15] = tested on: SK-OV-3 ovarian
# [16] = tested on: IGROV1 ovarian
# [17] = tested on: OVCAR-3 ovarian
# [18] = tested on: HS 578T breast
# [19] = tested on: NCI/ADR-RES ovarian
# [20] = tested on: TK-10 renal
Structure (SMILES),growth [1],growth [2],growth [3],growth [4],growth [5],growth [6],growth [7],growth [8],growth [9],growth [10],growth [11],growth [12],growth [13],growth [14],growth [15],growth [16],growth [17],growth [18],growth [19],growth [20]
CCCCNc1cc(-c2cn[nH]c2-c2cc(C)cc(OC)c2)nc(-c2cccnc2)n1,115%,88.3%,95.3%,62.3%,96.7%,66.2%,64.4%,84.7%,82.6%,60.1%,83.1%,80.2%,85.3%,73.8%,97.1%,115%,98.8%,97.6%,89.8%,–
C=CCOC(=O)C1=C(C)N(CC)C(=O)NC1c1c(Cl)n(C)c2ccccc12 (stereo unspecified),108%,98.4%,102%,76.1%,82.2%,61.5%,95%,-28% (active),93.7%,96.1%,93.8%,98.2%,90%,103%,102%,98.9%,108%,96.4%,94.1%,–
O=C(Oc1ccc(CCl)cc1)c1ccccc1,-71.4% (active),-100% (active),-84.8% (active),-92.6% (active),-92.1% (active),-96.3% (active),–,-48.6% (active),-49.7% (active),-43.7% (active),-50.2% (active),-84.5% (active),–,-83.1% (active),-100% (active),-81.4% (active),-97.3% (active),-13.4% (active),-63.7% (active),-96.3% (active)
Cc1ccc(N2C(=O)CCC2=O)cc1,84.8%,95.1%,95.3%,97.9%,103%,96.9%,82.3%,108%,101%,104%,103%,108%,96.3%,103%,99.7%,113%,102%,99.4%,98.5%,–
CCOC(=O)c1c(C)c2c(n1Cc1ccccc1)CSCC2=O,-14.5% [100 µM] (active),12.4% [100 µM],13.7% [100 µM],24.6% [100 µM],10.6% [100 µM],-30.5% [100 µM] (active),25.6% [100 µM],10.5% [100 µM],12.9% [100 µM],-2.43% [100 µM] (active),-5.25% [100 µM] (active),17.7% [100 µM],33.6% [100 µM],11.8% [100 µM],19.8% [100 µM],32.6% [100 µM],-2.49% [100 µM] (active),46.8% [100 µM],-5.65% [100 µM] (active),–
O=C1Nc2c(C(=O)O)cccc2/C1=N/c1n[nH]c(=S)s1,98.8%,77.6%,93.4%,69.9%,78%,52%,115%,88.7%,90%,84.6%,87.7%,91%,98%,–,85.7%,83%,99.1%,87%,101%,–
CN1CCN(CCOc2ccc(-c3cnc4c(-c5ccc(F)cc5)cnn4c3)cc2)CC1,81.8%,76.3%,61.6%,32.3%,46.6%,45.5%,74.9%,17.6%,8.99% (active),1.31% (active),27%,58.1%,83.4%,49%,93.1%,48.2%,28.4%,56.7%,76.5%,–
O=C(N/N=C\c1cccc([N+](=O)[O-])c1)N/N=C/c1cccc([N+](=O)[O-])c1,108%,98%,96.8%,86.8%,98.6%,95.8%,82.3%,98.7%,106%,109%,97.1%,101%,114%,105%,–,107%,112%,97.9%,106%,–
N[C@H]1CCC[C@@H]1NCCCCN1C(=O)c2cccc3cc([N+](=O)[O-])cc(c23)C1=O,84.2%,73.2%,29.7%,66%,22.4%,94.3%,62.6%,2.24% (active),0.264% (active),-6.77% (active),58.3%,37.1%,73.6%,44.5%,42.1%,34.5%,53%,65.4%,77%,–
CN(C)CCCC1(c2ccc(F)cc2)OCc2cc(-c3cc4ccccc4s3)ccc21 (stereo unspecified),72.3%,46.8%,37%,21%,14.3%,21.4%,81%,4.59% (active),-8.07% (active),-15% (active),-3.17% (active),7.22% (active),–,16.8%,68%,-28% (active),-29.1% (active),27.2%,23.7%,–
NC1(CO)COC(c2ccccc2)OC1 (stereo unspecified),102%,118%,104%,87.6%,96.3%,103%,–,99.4%,89%,83.5%,108%,103%,94.9%,–,101%,104%,126%,106%,113%,96.5%
COc1ccc(-c2nc3c(N)c(CO)cnc3s2)cc1,105%,48.4%,108%,84.6%,93.4%,88.7%,-19.1% (active),103%,91.1%,93.5%,92.9%,103%,80.4%,101%,99.9%,–,89.4%,92.8%,86.7%,–
Nc1nc(NC(=O)Nc2ccc(C(=O)O)cc2)nn1-c1ccc(S(N)(=O)=O)cc1,110%,105%,89.5%,80.7%,99.6%,90.3%,90.6%,99.4%,93.1%,99.5%,102%,86.8%,95.9%,103%,107%,94%,–,88.1%,103%,–
CCOC(=O)c1c(C)nc2c(c1N)/C(=C/c1ccc(OC)cc1)C(=O)N2Cc1ccccc1,64.6%,75.6%,57.4%,56.6%,71.1%,78.6%,74.4%,48.9%,15.9%,22.1%,5.58% (active),50.4%,126%,51.5%,–,73.3%,41.7%,69.5%,52.4%,–
Cc1nc2c(c(=O)[nH]1)C(c1ccccc1)c1ccc3ccccc3c1O2 (stereo unspecified),16.5%,60.5%,44.6%,38.6%,39.8%,30%,20.6%,13%,41%,19.3%,27.1%,34.5%,87.2%,64.2%,11.1%,38.9%,0.0339% (active),22.6%,14.6%,–
CS(=O)(=O)c1ccc(NC(=O)c2ccccc2)nc1,109%,109%,99.1%,99.9%,111%,106%,92.3%,74.7%,71.3%,76.8%,100%,107%,108%,115%,94.1%,111%,110%,98.1%,110%,–
